Measured values published in PubChem BioAssay (NCI).
The panel holds about 83,000 compounds, 20% with a hit somewhere; the sample as a whole holds those more often.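 Each cell line was grown in a 96-well plate and treated with one concentration of compound for 48 hours. Values below 10 were considered active.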 The source made the active and inactive calls.

Tests used:
Experiment in all cases: NCI-60 one-dose screen, 48 h (100 = growth as untreated, 0 = no growth, -100 = all killed)
Conditions in all cases: 10 µM unless noted
[1] = test system: EKVX NSCLC
[2] = test system: SN12C renal
[3] = test system: UO-31 renal
[4] = test system: TK-10 renal
[5] = test system: ACHN renal
[6] = test system: CAKI-1 renal
[7] = test system: A498 renal
[8] = test system: CCRF-CEM leukemia
[9] = test system: MOLT-4 leukemia

Measured: growth

Cc1cnc(NC(=O)Nc2cc(Br)c(C)cc2OC[C@@H]2CNCCO2)cn1
active: [3] -12.3% | [5] 3.08% | [6] 1.9% | [8] 4.56% | [9] 2.6%
inactive: [1] 25.9% | [2] 39.5% | [4] 28.8% | [7] 18.1%

CN(C[C@@H]1COCCO1)S(=O)(=O)Nc1ccc2ccc3ncc(-c4cnn(C)c4)cc3c(=O)c2c1
inactive: [1] 52.9% | [2] 38.9% | [4] 37.2% | [5] 22.2% | [8] 34.9% | [9] 21.1%
active: [3] 8.44% | [6] 7.99% | [7] -19%

O=c1[nH]c([C@@H]2CCCN2)nc2c1oc1ccc(Cl)cc12
active: [7] 6.25%
inactive: [1] 61.4% | [2] 81.3% | [3] 58.4% | [4] 52.3% | [5] 71.5% | [6] 42.4% | [8] 63.1% | [9] 68.4%
